From PubChem BioAssay AID1578 (Sanford-Burnham Center for Chemical Genomics, 2009)
The campaign covered roughly 290,000 compounds. About 3,000 (1%) were called active. No stated cut-off is given here; in the data, active means inhibition mostly above about 36% (no sharp cut-off); inactive means mostly below about 34%. The sample as a whole holds a higher share of actives than the screen did.

Experiment: NOD1 signaling inhibitors, primary screen, cell-based, luminescence, uHTS (AID 1578);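 further: HEK-293T reporter cells stimulated with the NOD1 agonist gamma-tri-DAP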
Settings: NOD1-driven NF-kB luciferase reporter cells, at 4 µM, stronger effect = higher value

SMILES	inhibition
CCn1c(=O)c([N+](=O)[O-])c(Cl)c2ccccc21	61.2% (active)
COc1ccc(CNC(=O)/C=C/c2ccc(OCCCF)cc2)cc1	-6.2% (inactive)
Cc1ccc(NC(=O)c2nc(S(=O)(=O)Cc3ccccc3)ncc2Cl)cc1	34.5% (inactive)
CCCCCCCCCC[N+](C)(C)CC/C=C1/c2ccccc2Sc2ccc(Cl)cc21	-0.8% (inactive)
COc1cccc(CNC(=O)CSCc2cnn(-c3ccccc3)c2-n2cccc2)c1	19.5% (inactive)
Cc1ccc(-c2csc(Nc3ccc(C(=O)O)cc3)[n+]2Cc2ccccc2)cc1	17.8% (inactive)
CCCCNC(=S)Nc1ccccc1Cc1ccccc1	-3.1% (inactive)
Cc1cc(-c2ccc(C)c(S(=O)(=O)N3CCN(c4ccccn4)CC3)c2)on1	-13% (inactive)
c1ccc(-c2noc(-c3ccno3)n2)nc1	-2.2% (inactive)
Cc1cccc(C)c1-n1nnnc1S(=O)(=O)Cc1ccccc1Cl	-16.2% (inactive)
CCOC(=O)C1CCN(C(=O)CSCc2nc(-c3ccc(OCC)cc3)oc2C)CC1	-2.1% (inactive)
O=C(N/N=C/c1cccc2nccnc12)c1ccccc1O	6% (inactive)
COc1ccc(C(=O)Nc2cc(OC)c(Cl)cc2OC)cc1	-33.1% (inactive)
COc1cc(O)cc2cc3c(c(O)c12)C(=O)CC(C)(O)O3 (centres undefined)	51.8% (active)
Cc1[nH]c(C)c(S(=O)(=O)NCc2ccc(Cl)cc2)c1C(=O)N1CCCC1	-23.5% (inactive)
N#C/C(=C/c1cccc([N+](=O)[O-])c1)c1nnc2n1CCCCC2	-32.4% (inactive)
Nc1ccccc1C#CCCCCO	-18.4% (inactive)
O=C(CSc1nn(-c2ccccc2)c(=S)s1)NC(=O)NCc1ccco1	17.4% (inactive)
O=C(Nc1ccc(C(=O)N2CCOCC2)cc1)Nc1cccc(Cl)c1	-21.7% (inactive)
Cc1cc(C(=O)CSc2cccc[n+]2[O-])c(C)n1-c1ccc(OC(F)F)cc1	2.7% (inactive)

SMILES	inhibition
c1ccc(COc2cccc(CNCc3cccs3)c2)cc1	-31.8% (inactive)
CC(C)(C)C1=NN(c2ccc([N+](=O)[O-])cc2)C(c2ccccc2)C1 (centres undefined)	-37.3% (inactive)
C/C(=N\NC(=O)c1c(C)nc2ccccn12)c1cccc([N+](=O)[O-])c1	-11.1% (inactive)
CN(C)c1ccc(/C=N/Nc2cccc(C(=O)O)c2)cc1	72.1% (active)
Cc1oncc1C(=O)N1CCCC(CO)(Cc2ccc(F)cc2F)C1 (centres undefined)	-6.9% (inactive)
O=C(COC(=O)CSCC(=O)N1CCCCC1)Nc1ccc(Cl)cc1	0% (inactive)
O=C(Nc1ccc(Oc2cccc(C(F)(F)F)c2)nc1)c1ccccc1	10.3% (inactive)
CCn1c(-c2ccccc2)c(C(=O)O)c2ccccc21	-1.6% (inactive)
C=CCn1c(C)csc1=Nc1ccc(C(=O)O)cc1	-39.1% (inactive)
O=C(N/N=C/c1ccc([N+](=O)[O-])cc1)c1[nH]ncc1Br	-5% (inactive)
CC(=O)c1cc(C#N)c(NCc2ccccc2)nc1C	-40.7% (inactive)
Oc1ccc(/C=N\Nc2nncc(-c3ccccc3)n2)cc1	59.3% (active)
Cc1ccc(S(=O)(=O)NC(C)(C)CSc2ncccn2)cc1	-3.5% (inactive)
CC1CCN(C(=O)c2ccccc2NC(=O)c2cccc(S(=O)(=O)N(C)C)c2)CC1	-46.2% (inactive)
Cc1ccc2nnnc(-c3ccccc3)c2c1	-32.7% (inactive)
Cc1cccc(-c2oc3ccccc3c2C#CCCO)c1	-12.5% (inactive)
COCCn1c(SCC(=O)NCc2ccccc2)nc2ccccc21	6.7% (inactive)
COc1ccc(Cl)cc1NC(=O)N(C)Cc1c(C)nn(C)c1C	-24.6% (inactive)
O=C(NC1CC1)c1ccc(-c2nc3ccccc3s2)s1	70.1% (active)
Cc1cccc(Nc2ncnc(N)c2[N+](=O)[O-])n1	28.6% (inactive)

SMILES	inhibition
O=C(Nc1ccc(S(=O)(=O)Nc2ccccc2)cc1)c1ccc(CN2CCOCC2)cc1	76.1% (active)
CCc1ccn2cc(-c3cc(-c4ccccc4)no3)nc2c1	45.6% (active)
Oc1ccccc1C=Nc1ccccc1-c1nc2ccccc2[nH]1	-7.6% (inactive)
CN(C)C(=O)CN1CCN(c2nc3nonc3nc2N2CCCCC2)CC1	-28.9% (inactive)
CCOC(=O)c1cnc2nc(NCc3ccc(OC)c(OC)c3)[nH]n2c1=O	-26.1% (inactive)
C/C(=N\NC(=O)C1CC1(c1ccccc1)c1ccccc1)c1cccc([N+](=O)[O-])c1 (centres undefined)	-12.5% (inactive)
COc1ccccc1OCCCOc1ccc(/C=C2\SC(=O)NC2=O)cc1OC	54.4% (inactive)
O=c1[nH]c(C2CCN(S(=O)(=O)Cc3ccccc3)CC2)nc2c1nnn2Cc1cccc(Cl)c1	-7.8% (inactive)
CC(=O)Nc1ccc(N=Cc2c(O)c(C(=O)Nc3ccccc3)cc3ccccc23)cc1	39.6% (inactive)
CN(c1ccc(C(=O)NCCC2=CCCCC2)cc1)S(C)(=O)=O	68.1% (active)
CCN(CC)c1ccc(C(=O)n2cnc3ccccc32)cc1	38.7% (active)
Cc1csc(=O)n1CC(=O)OCC(=O)Nc1cc(Cl)ccc1[N+](=O)[O-]	-34.9% (inactive)
Cc1ccc(C(=O)/C=C/c2ccc(Br)cc2)o1	21% (inactive)
CSc1ccccc1C(=O)Nc1nc2ccccc2[nH]1	-46.1% (inactive)
Cc1nn(-c2ccccc2)nc1C(=O)Nc1nnc(C(F)(F)F)s1	54.4% (active)
CCCCCN1C=CC(=C2C(=O)c3ccccc3C2=O)C=C1	93.3% (active)
O=C(/C=C\Nc1ccccc1Br)c1ccc2c(c1)OCO2	59.6% (active)
CCN1C(=O)CS/C1=N\S(=O)(=O)c1ccccc1	4.8% (inactive)
c1ccc(SCc2cn(C[C@H]3CC[C@@H]([C@@H]4CC[C@H](Cn5cc(CSc6ccccc6)nn5)O4)O3)nn2)cc1	22.8% (inactive)
